This note sets out measurements from PubChem BioAssay (Tox21).

Assay [1] in a line: qHTS RealTime-Glo MT Cell Viability Assay in HEK293 cells - 16 hour (AID 1224872). Further: nearly all actives have a fitted effect of over 50% in size. Put shortly:
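Quantitative high-throughput screen of the Tox21 10K library in HEK293: cells and RealTime-Glo reagents plated together, compound added at 5 h, luminescence monitored through 40 h at 37 C.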
A general note: Quantitative high-throughput screening tests each substance at several concentrations.

Assay [2] can be described thus: qHTS RealTime-Glo MT Cell Viability Assay in HEK293 cells - 40 hour (AID 1224874). Further: nearly all actives have a fitted effect of over 50% in size. The settings on record: RealTime-Glo luminescence; max response: active compounds read low. Put shortly: (§1)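 HEK293 cells mixed with RealTime-Glo reagents (NanoLuc plus cell-permeant prosubstrate) at 600 cells/well, preincubated 5 h at 37 C/5% CO2, then given 23 nL compound in DMSO. Nonlytic luminescence from viable cells was read at 0, 8, 16, 24, 32 and 40 h.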

A short description of assay [3]: A CellTox Green Cytotoxicity Assay to monitor cytotoxicity in HEK293 cells - 24 hour (AID 1224875). Further: nearly all actives have a fitted effect of over 45% in size. Put shortly: (§2)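 HEK293 cells premixed with CellTox Green dye were seeded at 600 cells/well and left 5 h at 37 C/5% CO2 before pin transfer of 23 nL compound in DMSO. Fluorescence from dye bound to dead-cell DNA was read during 40 h treatment.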
Assay [4] in a line: A CellTox Green Cytotoxicity Assay to monitor cytotoxicity in HepG2 cells - 16 hour (AID 1224876). Further: nearly all actives have a fitted effect of over 45% in size. An outline of the steps: (§3)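 HepG2 cells were seeded together with the CellTox Green dye at 600 cells/well, left 5 h at 37 C/5% CO2, then given compounds in DMSO. Fluorescence from dye bound to dead-cell DNA was read repeatedly over 40 h of treatment at 37 C.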
The nature of assay [5]: qHTS RealTime-Glo MT Cell Viability Assay in HepG2 cells - 32 hour (AID 1224877). Further: nearly all actives have a fitted effect of over 55% in size. Put shortly:
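Compound treatment began 5 h after plating HepG2 cells (600/well) with NanoLuc luciferase and prosubstrate. Plates stayed at 37 C for 40 h; luminescence was captured at six time points, 0 h through 40 h.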

Assay [6] in a line: A CellTox Green Cytotoxicity Assay to monitor cytotoxicity in HepG2 cells - 24 hour (AID 1224878). Further: nearly all actives have a fitted effect of over 45% in size. Put shortly:
as §3

Assay [7] can be described thus: A CellTox Green Cytotoxicity Assay to monitor cytotoxicity in HepG2 cells - 40 hour (AID 1224879). Further: nearly all actives have a fitted effect of over 40% in size. Put shortly:
as §3

Assay [8] is described as follows: A CellTox Green Cytotoxicity Assay to monitor cytotoxicity in HEK293 cells - 32 hour (AID 1224881). Further: nearly all actives have a fitted effect of over 40% in size. Put shortly: as §2
Assay [9] can be described thus: qHTS RealTime-Glo MT Cell Viability Assay in HEK293 cells - 0 hour (AID 1224880). Further: nearly all actives have a fitted effect of over 45% in size. An outline of the steps:
as §1

Where “and” joins values, the source holds several entries; their conditions need not be identical. Identical values can stand only once. Inconclusive results are not listed. A number with no mark means an inactive call. Calls of active or inactive are those of the source. The call rests on the fitted dose curve; in most records, active means well fitted curve in the direction sought with a large enough effect in the repeat runs; inconclusive means weak or mixed curves; inactive means no such curve, though single readings can be large; an effect the other way counts as inactive or inconclusive.
On the % scale 0 is the no-effect control and ±100 the full control effect; potency means the concentration at half of the fitted maximal effect.

For `C=CC(=O)Nc1cc2c(Nc3ccc(F)c(Cl)c3)ncnc2cc1OCCCN1CCOCC1`, the Potency in [1] is 10.7 µM (active); in [2], 9.52 µM (active); in [3], 19 µM (active); in assay [4], 21.3 µM (active); in [5] it was 9.52 µM (active); in assay [6], 10.7 µM (active). In addition, the Potency is 6.01 µM (active) in assay [7] and 12 µM (active) in [8].
As to `Clc1sc(Cl)c(Cl)c1Cl`, the Potency result in [1], in assay [3], in assay [4], in assay [5], in [6] and in assay [7] was “inactive” throughout. Besides, the Potency result in assay [9] and in assay [8] was “inactive” each time. The max response in assay [2] was 7.4%.
For `O=C(O)c1cc(-c2ccc(F)cc2F)ccc1O`, the Potency entry in assay [1], in assay [3], in [4], in [5], in [6] and in [7] was “inactive” each time. The Potency entry in [9] and in assay [8] was “inactive” throughout. Further, the max response in [2] is -1.84%.
Turning to `CC1(C)CCC[C@]2(C)[C@H]3CCO[C@]3(C)CC[C@@H]12`, the Potency result in assay [1], in assay [4], in assay [5], in assay [6], in [7] and in assay [9] was “inactive” throughout. In addition, the max response in [2] is 4.7%.
`CCOc1ccc2ccccc2c1C(=O)N[C@@H]1C(=O)N2[C@@H]1SC(C)(C)[C@@H]2C(=O)O`: the Potency entry in assay [1], in assay [3], in assay [4], in assay [5], in assay [6] and in [7] was “inactive” throughout. Moreover, the Potency entry in assay [9] and in assay [8] was “inactive” throughout. Further, the max response in assay [2] was 1.12%.
For `Nc1nc2c(ncn2COCCO)c(=O)[nH]1`, the Potency result in assay [1], in [3], in assay [4], in assay [5], in assay [6] and in assay [7] was “inactive” each time. The Potency result in assay [9] and in assay [8] was “inactive” each time. Besides, the max response in assay [2] is 0.456%.
Take `CCCc1ccc(OCC(=O)N2CCN(C(=O)COc3ccc(CCC)cc3OC)CC2)c(OC)c1`: the Potency was 9.52 µM (active) in assay [1], 8.49 µM (active) in [2], 26.8 µM (active) in [6] and 21.3 µM (active) in assay [7]. Moreover, the Potency result in [3] and in [9] was “inactive” throughout.
Turning to `CCCCCCCCCCCCCC[N+](C)(C)C`, the Potency in assay [1] is 21.1 µM (active) and 6.91 µM (active); in assay [2], 3.35 µM (active) and 4.89 µM (active) and 2.13 µM (active); in assay [3] it was 37.6 µM (active) and 48.9 µM (active) and 26.8 µM (active); in [5], 9.44 µM (active) and 19.5 µM (active) and 23.9 µM (active); in assay [6], 10.6 µM (active) and 19.5 µM (active) and 23.9 µM (active); in assay [7] it was 7.5 µM (active) and 15.5 µM (active) and 19 µM (active). Moreover, the Potency in assay [8] was 29.9 µM (active) and 48.9 µM (active) and 26.8 µM (active). The Potency result in assay [9] is “inactive”.
In the case of `Clc1nnc(Cl)c2ccccc12`, the Potency result in assay [1], in assay [3], in assay [4], in assay [5], in [6] and in [7] was “inactive” in each case. Besides, the Potency result in [9] and in assay [8] was “inactive” each time. Moreover, the max response in assay [2] was -4.03%.
In the case of `CCCCCCCCCCCCOCCOCCOCCOCCOCCOCCOCCOCCOCCO`, the Potency in assay [1] is 6.01 µM (active); in assay [2], 4.77 µM (active); in assay [3], 13.4 µM (active); in assay [4], 23.9 µM (active); in assay [6], 23.9 µM (active); in assay [7] it was 23.9 µM (active). Also, in assay [9], the Potency result is “inactive”.
As to `CN1CCCCC1CCN1c2ccccc2Sc2ccc(S(C)=O)cc21` (configuration not stated), the Potency entry in assay [1], in assay [3], in assay [5], in [9] and in assay [8] was “inactive” in each case.
For `CC(=O)[C@H]1CC[C@H]2[C@@H]3CCC4=CC(=O)CC[C@]4(C)[C@H]3CC[C@]12C`, the Potency in [1] is 15.4 µM (active) and 19.5 µM (active); in [2], 13.7 µM (active) and 17.4 µM (active); in assay [7] it was 54.6 µM (active) and 43.6 µM (active); in assay [9] it was 15.4 µM (active) and 19.5 µM (active); in assay [8], 24.4 µM (active) and 34.7 µM (active). For the same compound, the Potency result in [4], in assay [5] and in assay [6] was “inactive” each time.
Consider `COc1ccc2c(c1)c(CC(=O)OC/C=C(\C)CC/C=C(\C)CCC=C(C)C)c(C)n2C(=O)c1ccc(Cl)cc1`, for which the Potency result in assay [1], in [3], in assay [4], in assay [5], in assay [6] and in assay [7] was “inactive” in each case. Besides, the Potency entry in [9] and in assay [8] was “inactive” throughout. Besides, the max response in assay [2] was -0.256%.
Turning to `O=C1c2ccccc2C(=O)N1SC1CCCCC1`, the Potency in assay [1] is 34.6 µM (active) and 38.9 µM (active); in assay [2] it was 21.9 µM (active) and 38.9 µM (active); in assay [3], 13.8 µM (active) and 34.7 µM (active); in [4] it was 43.6 µM (active); in assay [5] it was 43.6 µM (active); in [6], 21.9 µM (active). Besides, the Potency in [7] is 24.5 µM (active); in assay [8], 12.3 µM (active) and 24.5 µM (active). In addition, in [9], the Potency entry was “inactive”.
As for `CC1=Nc2ccccc2C1(C)C`, the Potency result in [1], in assay [3], in assay [5], in assay [9] and in assay [8] was “inactive” throughout. The Potency in assay [6] was 49 µM (active); in assay [7] it was 38.9 µM (active).
Take `C=CCCC(=O)/C=C/C1C(C)=CCCC1(C)C` (configuration not stated): the Potency result in [1], in [4], in assay [5], in [6], in [7] and in [9] was “inactive” each time. The max response in assay [2] is -12.7%. The Potency in assay [3] is 34.7 µM (active); in assay [8], 24.5 µM (active).
Consider `FC(F)(F)c1cccc(Cl)c1`, for which the Potency result in assay [1], in [3], in assay [4], in [5], in assay [6] and in assay [7] was “inactive” in each case. Further, the Potency result in [9] and in assay [8] was “inactive” throughout. For the same compound, the max response in assay [2] was -5.72%.
As for `Nc1ccc(NCCO)c([N+](=O)[O-])c1`, the Potency entry in assay [1], in assay [3], in assay [4], in assay [5], in assay [6] and in [7] was “inactive” in each case. In addition, the Potency entry in assay [9] and in assay [8] was “inactive” each time. Moreover, the max response in assay [2] was 0.226%.
Turning to `CCOC(=O)c1ccc(C2CCC(NC[C@H](O)COc3ccc(O)c(NS(C)(=O)=O)c3)CC2)cc1` (some centres not stated), the Potency in [1] was 20.2 µM (active); in [2], 20.2 µM (active); in [5], 45.2 µM (active); in assay [6], 50.7 µM (active); in assay [7] it was 45.2 µM (active). Further, the Potency result in [9] is “inactive”.
Regarding `CCCC(=O)OC(C)(C)Cc1ccccc1`, the Potency result in assay [1], in [3], in assay [5], in assay [9] and in [8] was “inactive” throughout. In addition, the max response in assay [2] was -22.8%.
Turning to `CCN(CC)c1ccc2c(-c3ccc(S(=O)(=O)O)cc3S(=O)(=O)[O-])c3ccc(=[N+](CC)CC)cc-3oc2c1`, the Potency entry in assay [1], in assay [3], in [4], in assay [5], in assay [6] and in [7] was “inactive” each time. Also, the Potency entry in assay [9] and in [8] was “inactive” in each case. Further, in [2], the max response was -15.9%.
